Read-out in one test: CD69, CD69 (gene 969)
The test can be described thus: BSK_IMphg_CD69: BioMAP Diversity Plus: IMphg Assay for CD69 Biomarker Activity (AID 2284257). Particulars: primary human endothelial cells with macrophages. Put shortly: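 Human venular endothelial cells co-cultured with macrophages; CD69 quantified by ELISA 24 h after compound addition. Activity fitted in the positive direction relative to DMSO baseline; cytotoxicity tracked in parallel cultures via SRB total-protein staining.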

Read-out in test [1]: Eotaxin 3, CCL26 (gene 10344)
Description: BSK_BF4T_Eotaxin3: BioMAP Diversity Plus: BF4T Assay for Eotaxin 3 Biomarker Activity (AID 2284258). Particulars: primary human bronchial epithelial cells with fibroblasts. Put shortly:
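Co-culture of human bronchial epithelial cells and dermal fibroblasts, exposed to chemicals for 24 h versus DMSO. Eotaxin-3 quantified by ELISA; cytotoxicity checked in parallel cultures by sulforhodamine B total-protein staining.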

Read-out in test [2]: Monocyte Chemoattractant Protein-1 (MCP1), CCL2 (gene 6347)
Description: BSK_BF4T_MCP1: BioMAP Diversity Plus: BF4T Assay for Monocyte Chemoattractant Protein-1 (MCP1) Biomarker Activity (AID 2284259). Particulars: primary human bronchial epithelial cells with fibroblasts. The procedure, abridged: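 Co-culture of bronchial epithelial cells and dermal fibroblasts dosed with chemical; MCP-1 measured by ELISA 24 h later. Activity fitted in positive direction versus DMSO; cytotoxicity checked by SRB staining in parallel cultures.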

Read-out in test [3]: Intercellular Adhesion Molecule 1 (ICAM1), ICAM1 (gene 3383)
The test can be described thus: BSK_BF4T_ICAM1: BioMAP Diversity Plus: BF4T Assay for Intercellular Adhesion Molecule 1 (ICAM1) Biomarker Activity (AID 2284260). The following applies: primary human bronchial epithelial cells with fibroblasts. Put shortly:
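Co-culture of human bronchial epithelial cells and dermal fibroblasts exposed 24 h to chemical; cell-surface ICAM-1 quantified by ELISA. Parallel SRB total-protein staining assessed cytotoxicity; activity fitted relative to DMSO.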

Read-out in the next test: CD90, THY1 (gene 7070)
Description: BSK_BF4T_CD90: BioMAP Diversity Plus: BF4T Assay for CD90 Biomarker Activity (AID 2284262). The following applies: primary human bronchial epithelial cells with fibroblasts. The procedure, abridged: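 Co-culture of human bronchial epithelial cells and dermal fibroblasts, 24 h compound exposure. Cell-surface CD90 measured by ELISA relative to DMSO; parallel SRB total-protein staining for cytotoxicity.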

Read-out in test [4]: Interleukin-1 alpha (IL1a), IL1A (gene 3552)
The test can be described thus: BSK_BF4T_IL1a: BioMAP Diversity Plus: BF4T Assay for Interleukin-1 alpha (IL1a) Biomarker Activity (AID 2284264). The following applies: primary human bronchial epithelial cells with fibroblasts. The procedure, abridged: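 Human bronchial epithelial cells co-cultured with dermal fibroblasts, dosed and read at 24 h. Secreted/surface IL-1α quantified by ELISA; gain-of-signal fitted relative to DMSO baseline. Parallel SRB total-protein staining tracked cytotoxicity.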

Read-out in another test: KRT18 (gene 3875)
Description: BSK_BF4T_Keratin818: BioMAP Diversity Plus: BF4T Assay for Keratin 818 Biomarker Activity (AID 2284266). Particulars: primary human bronchial epithelial cells with fibroblasts. Put shortly: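 Co-culture of human bronchial epithelial cells and dermal fibroblasts, chemical exposure 24 h. Keratin 8/18 measured by ELISA; positive-direction fit vs DMSO. SRB total protein run in parallel cultures for cytotoxicity.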

Read-out in test [5]: Matrix Metallopeptidase 1 (MMP1), MMP1 (gene 4312)
The test can be described thus: BSK_BF4T_MMP1: BioMAP Diversity Plus: BF4T Assay for Matrix Metallopeptidase 1 (MMP1) Biomarker Activity (AID 2284270). Particulars: primary human bronchial epithelial cells with fibroblasts. Put shortly: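 Co-culture of human bronchial epithelial cells and dermal fibroblasts; MMP-1 levels measured by ELISA 24 hours after chemical dosing, relative to DMSO. Cytotoxicity checked in parallel cultures by SRB total-protein staining.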

Read-out in test [6]: Matrix Metallopeptidase 3 (MMP3), MMP3 (gene 4314)
Description: BSK_BF4T_MMP3: BioMAP Diversity Plus: BF4T Assay for Matrix Metallopeptidase 3 (MMP3) Biomarker Activity (AID 2284271). Particulars: primary human bronchial epithelial cells with fibroblasts. The procedure, abridged:
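Co-culture of human bronchial epithelial cells and dermal fibroblasts dosed 24 h; MMP-3 measured by ELISA, positive-direction fit versus DMSO. Cytotoxicity tracked by SRB total-protein staining (560 nm) in parallel cultures.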

Read-out in test [7]: Tissue plasminogen activator (tPA), PLAT (gene 5327)
The test can be described thus: BSK_BF4T_tPA: BioMAP Diversity Plus: BF4T Assay for Tissue plasminogen activator (tPA) Biomarker Activity (AID 2284272). The following applies: primary human bronchial epithelial cells with fibroblasts. Put shortly:
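tPA level quantified by ELISA at 24 h post-treatment in bronchial epithelial/dermal fibroblast co-cultures, gain of signal scored against DMSO baseline. Parallel cultures stained with 0.1% SRB (560 nm) to flag overt cytotoxicity.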

Read-out in test [8]: Plasminogen Activator Inhibitor-1 (PAI1), SERPINE1 (gene 5054)
Description: BSK_BF4T_PAI1: BioMAP Diversity Plus: BF4T Assay for Plasminogen Activator Inhibitor-1 (PAI1) Biomarker Activity (AID 2284273). Particulars: primary human bronchial epithelial cells with fibroblasts. Put shortly:
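Co-culture of human bronchial epithelial cells and dermal fibroblasts exposed to compound for 24 h. PAI-1 measured by ELISA; activity fitted in positive direction versus DMSO. Parallel SRB staining assessed overt cytotoxicity.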

A short description of test [9]: BSK_BF4T_SRB: Viability Assessment in the BioMAP Diversity Plus: BF4T Assay (AID 2284274). The following applies: primary human bronchial epithelial cells with fibroblasts. Put shortly:
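Co-culture of human bronchial epithelial cells and dermal fibroblasts (BioMAP BF4T) exposed 24 h. Total protein by sulforhodamine B staining (0.1% SRB after 10% TCA fixation, 560 nm) in parallel cultures; fitted vs DMSO.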

Read-out in test [10]: urokinase Plasminogen Activator (uPA), PLAU (gene 5328)
Description: BSK_BF4T_uPA: BioMAP Diversity Plus: BF4T Assay for urokinase Plasminogen Activator (uPA) Biomarker Activity (AID 2284275). Particulars: primary human bronchial epithelial cells with fibroblasts. The procedure, abridged: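 Co-culture of human bronchial epithelial cells and dermal fibroblasts; uPA quantified by ELISA 24 hours after dosing, fitted relative to DMSO. Parallel SRB total-protein staining assessed overt cytotoxicity.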

Read-out in test [11]: Matrix Metallopeptidase 9 (MMP9), MMP9 (gene 4318)
The test can be described thus: BSK_BF4T_MMP9: BioMAP Diversity Plus: BF4T Assay for Matrix Metallopeptidase 9 (MMP9) Biomarker Activity (AID 2284276). The following applies: primary human bronchial epithelial cells with fibroblasts. Put shortly: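 Co-culture of human bronchial epithelial cells and dermal fibroblasts dosed for 24 h; MMP-9 quantified by ELISA and fitted upward versus DMSO. Cytotoxicity monitored in parallel cultures by SRB total-protein staining at the biomarker time point.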

Read-out in test [12]: Vascular cell adhesion molecule 1 (VCAM1), VCAM1 (gene 7412)
The test can be described thus: BSK_IMphg_VCAM1: BioMAP Diversity Plus: IMphg Assay for Vascular cell adhesion molecule 1 (VCAM1) Biomarker Activity (AID 2284286). The following applies: primary human endothelial cells with macrophages. The procedure, abridged: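 Human venular endothelial cells co-cultured with macrophages; VCAM-1 quantified by ELISA 24 h after dosing, fitted in the positive direction against DMSO. Cytotoxicity was checked in parallel cultures by SRB total-protein staining (0.1% SRB after 10% TCA fixation, 560 nm).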

Read-out in a further test: CD40, CD40 (gene 958)
Description: BSK_IMphg_CD40: BioMAP Diversity Plus: IMphg Assay for CD40 Biomarker Activity (AID 2284288). Particulars: primary human endothelial cells with macrophages. The procedure, abridged:
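Venular endothelial cells co-cultured with macrophages (human primary), CD40 measured by ELISA 24 h after dosing. Positive-direction fit vs DMSO baseline; cytotoxicity tracked by SRB total-protein staining in parallel cultures.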

Read-out in test [13]: E-selectin (Homo sapiens) (UniProt P16581)
The test can be described thus: BSK_IMphg_ESelectin: BioMAP Diversity Plus: IMphg Assay for Eselectin Biomarker Activity (AID 2284291). Particulars: primary human endothelial cells with macrophages. Put shortly:
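Human venular endothelial cell–macrophage co-culture, E-selectin measured by ELISA 24 h after chemical dosing. Signal fitted in the positive direction against DMSO as negative control and baseline.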

The nature of test [14]: BSK_IMphg_SRB: Viability Assessment in the BioMAP Diversity Plus: IMphg Assay (AID 2284292).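 Note: measured one day after compound addition.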 The following applies: primary human endothelial cells with macrophages. Put shortly: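 Human venular endothelial cells with macrophages, 24 h after chemical dosing; total protein by 0.1% SRB staining after 10% TCA fixation, read at 560 nm. Positive-direction fitting versus DMSO baseline.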

Read-out in test [15]: Macrophage colony-stimulating factor (MCSF), CSF1 (gene 1435)
The test can be described thus: BSK_IMphg_MCSF: BioMAP Diversity Plus: IMphg Assay for Macrophage colony-stimulating factor (MCSF) Biomarker Activity (AID 2284293). Particulars: primary human endothelial cells with macrophages. Put shortly:
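Co-culture of human venular endothelial cells and macrophages, 24 hours of chemical exposure. M-CSF quantified by ELISA, with parallel SRB total-protein staining for cytotoxicity; activity fitted relative to DMSO.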

Read-out in test [16]: Interleukin-10 (IL10), IL10 (gene 3586)
Description: BSK_IMphg_IL10: BioMAP Diversity Plus: IMphg Assay for Interleukin-10 (IL10) Biomarker Activity (AID 2284294). Particulars: primary human endothelial cells with macrophages. Put shortly:
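Human venular endothelial cells cocultured with macrophages, dosed 24 h; IL-10 measured by ELISA, activity relative to DMSO. Cytotoxicity assessed in parallel cultures by sulforhodamine B total-protein staining.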

Where “and” joins values, the source holds several entries; their conditions need not be identical. Equal values may be shown once. Calls of active or inactive are those of the source. Rule for the calls: active = hit-call score of the fitted dose curve at least 0.9, where 1 is the maximum; inactive = score below 0.9.

In general, AC50 refers to the midpoint of the concentration-response curve, whichever way the signal moves.

Chain of E-selectin (Homo sapiens) (P16581 whole entry, looked up): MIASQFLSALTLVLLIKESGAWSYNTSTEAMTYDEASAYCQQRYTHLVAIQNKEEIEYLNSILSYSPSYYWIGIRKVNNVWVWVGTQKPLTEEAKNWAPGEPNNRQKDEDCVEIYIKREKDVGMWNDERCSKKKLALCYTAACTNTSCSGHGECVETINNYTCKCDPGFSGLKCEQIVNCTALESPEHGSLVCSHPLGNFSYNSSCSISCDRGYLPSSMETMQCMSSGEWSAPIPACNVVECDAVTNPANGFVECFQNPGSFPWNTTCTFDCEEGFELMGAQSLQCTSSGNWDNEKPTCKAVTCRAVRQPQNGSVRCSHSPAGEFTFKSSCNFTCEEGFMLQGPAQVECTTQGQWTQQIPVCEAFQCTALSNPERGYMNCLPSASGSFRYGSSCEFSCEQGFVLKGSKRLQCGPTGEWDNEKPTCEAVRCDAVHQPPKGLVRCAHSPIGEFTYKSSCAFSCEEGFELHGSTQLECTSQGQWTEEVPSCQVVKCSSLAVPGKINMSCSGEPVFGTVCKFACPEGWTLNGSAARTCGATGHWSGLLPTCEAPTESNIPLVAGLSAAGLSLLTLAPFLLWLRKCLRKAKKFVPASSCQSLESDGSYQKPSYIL

As to `OC(C(F)(F)F)(C(F)(F)F)C(O)(C(F)(F)F)C(F)(F)F`, the AC50 with CD69, CD69 (gene 969) was 18.7 µM (active) and 24.2 µM (active); in test [1] it was 15.7 µM (active) and 8.93 µM (active); in test [8], 14.4 µM (active) and 8.31 µM (active); in test [12], 23.6 µM (active) and 22.1 µM (active); with CD40, CD40 (gene 958), 23 µM (active) and 21.1 µM (active); in test [13] it was 22 µM (active) and 30 µM (active). Also, the concentration at half-maximal activity (AC50) in test [14] was 34.1 µM (active) and 34.8 µM (active); in [15], 20 µM (active) and 8.19 µM (active); in test [16], 23.6 µM (active) and 21.1 µM (active). The outcome in [2] was “inactive”; in [3], “inactive”; in the test with CD90, THY1 (gene 7070), “inactive”; in test [4], “inactive”; with KRT18 (gene 3875), “inactive”; in [5], “inactive”. Besides, the outcome in [6], in [7], in test [9], in test [10] and in test [11] was inactive.

The values above are taken from PubChem BioAssay (EPA / NIEHS).
